ERK EGF inh: inhibitors of EGF-stimulated ERK signaling pathway. AID 1454. HEK293-V1b, EGF-stimulated phospho-ERK AlphaScreen. 0.41% of 130,000 active. Potency, µM (top dose mostly 11.5 µM), inactives show at the highest dose activity change, negative = inhibition, hits mostly inhibitors;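 further: plate controls were stimulated vehicle wells for no effect and unstimulated vehicle basal for full effect; nearly all actives have a fitted effect of over 55% in size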
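V1b-HEK293, 1% FBS o/n; cpd 30 min 37C; EGF 25 nM final, 5 min; lyse 10 min; AlphaScreen beads 5 h RT. Normalized DMSO basal vs EGF max; Hill AC50.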
IMPase Li inh: cell-permeable IMPase inhibitors with lithium potentiation; CHO-M1 cells, IP1 TR-FRET (IP-One), carbachol + lithium; Potency, µM (highest dose often 59.4 µM), for inactives: at the top dose activity, negative = IMPase inhibition, most hits filed as inhibitors; 0.35% of 210,000 active; AID 1457;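 further: IP1 builds up when IMPase is blocked and the TR-FRET signal falls; plate controls were basal vehicle for no effect and high inhibitor control for full effect; nearly all actives have a fitted effect of over 50% in size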
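Lithium-sensitised IP1 accumulation assay; M1-expressing CHO cells treated 30 min at 37C with compound. Competitive antibody detection by time-resolved FRET followed a 10 min room-temperature lysis step.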
NPSR antagonist: antagonists of human neuropeptide S receptor cAMP signaling | CHO-NPSR cells, cAMP TR-FRET, antagonist mode | AID 1461 | 1% of 220,000 active | Q6W5P4 | Potency, µM (highest dose often 38.3 µM), inactives show top-dose activity change, negative = inhibition, hits mostly inhibitors; further: nearly all actives have a fitted effect of over 50% in size
Target sequence (Q6W5P4 whole entry, looked up): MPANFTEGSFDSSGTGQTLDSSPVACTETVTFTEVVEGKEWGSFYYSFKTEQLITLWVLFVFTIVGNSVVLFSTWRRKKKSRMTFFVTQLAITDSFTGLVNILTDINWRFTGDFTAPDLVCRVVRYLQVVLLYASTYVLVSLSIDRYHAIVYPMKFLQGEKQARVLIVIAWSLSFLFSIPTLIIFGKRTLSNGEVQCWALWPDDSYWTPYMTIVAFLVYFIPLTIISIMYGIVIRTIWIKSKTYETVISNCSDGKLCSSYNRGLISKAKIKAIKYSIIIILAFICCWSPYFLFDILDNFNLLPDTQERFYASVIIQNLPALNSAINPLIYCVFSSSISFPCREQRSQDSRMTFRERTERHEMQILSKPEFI
* marks the source's active call; other numbers are inactive results; ? = inconclusive; nt = no result given; [ ] = remark or other dose. The full list was thinned out, with hits kept by preference. The call rests on the fitted dose curve; in most records, active means well fitted curve in the direction sought with a large enough effect; inconclusive means small, poorly fitted or top-dose-only effect, or another doubt; inactive means no such curve, though single readings can be large; an effect the other way counts as inactive or inconclusive. Unless noted, on the % scale 0 is the no-effect control and ±100 the full control effect; potency means the concentration at half of the fitted maximal effect.

SMILES	ERK EGF inh	IMPase Li inh	NPSR antagonist
CN1CCN(c2ncc3nc(-c4cccs4)c(=O)n(C[C@H]4CCCO4)c3n2)CC1	-7.6%	-0.3%	nt
COc1ccc(C2CN=NC2C(=O)c2ccccc2)cc1 (stereo not drawn)	-11.2%[57.5 µM]	nt	-16.4%
COc1ccc(N2C(=O)C(Cl)=C(Oc3cccc(OC)c3)C2=O)cc1	-12.0%	25.9%	10µM*
COc1cc2oc(=O)c(Br)c(C)c2c(OC)c1OC	nt	12.6µM*	21.8%[46.1 µM]
Cc1nc(=S)c2ccccc2[nH]1	nt	9.9%[38.3 µM]	2.4%[46.1 µM]
CSc1cccc(NC(=S)N(CCCN2CCCC2)Cc2cccs2)c1	6.1%	10.9%	-22.9%
S=C(Nc1cccc(Cl)c1)N(CCCN1CCCC1)Cc1cccn1Cc1ccc(Cl)cc1	-12.3%	21.0%	10µM*
O=C(c1cc(C(F)(F)F)cc(C(F)(F)F)c1)N1CCC2(CC1)CN(c1ccccc1)C2	3.7%	-5.1%	nt
O=C(Nc1nnc(C(F)(F)F)s1)c1ccc(Br)s1	-2.7%	-1.5%	-46.4%
COc1ccc(CNc2ncncc2-c2ccc(C(=O)N(C)C)cc2)c(OC)c1	nt	-0.1%	nt
O=C1c2sc3nc4ccccc4n3c2C(=O)N1c1ccccc1Cl	nt	22.4%[38.3 µM]	10µM*
N#Cc1c(-c2ccccc2Cl)cc(-c2ccccc2)[nH]c1=S	1.0%	-18.2%	-7.7%
NC(=S)n1[nH]c(-c2ccc([N+](=O)[O-])cc2)c(N=Nc2ccc(Cl)cc2)c1=O	?	23.0%	-22.3%
C=CCN1c2ccccc2[C@]23C[C@@H](C(=O)OC)N(S(=O)(=O)c4ccc5c(c4)OCCN5C)C2=NC(C(=O)OC)=C(C(=O)OC)[C@H]13	nt	1.9%	nt
C=CC1=C2C=C(C3CC3)N(Cc3ccccc3)C=C2C(=O)C(C)(OC(=O)c2ccco2)C1=O (stereo not drawn)	nt	1.8%	nt
O=C1C=C(c2ccccc2)C(=O)N1Nc1ccccc1	nt	50.0%[38.3 µM]	12.6µM*
Cc1cccc2cc(/C=N/NC(=O)c3ccccc3O)c(Cl)nc12	20µM*	11.2%	-26.6%
Cc1nc(NCc2ccccc2)c2nc(-c3ccccc3)n(CCN(C)C)c2n1	-2.8%	3.0%	nt
Cc1ccc(-n2nc3cc(C)c(NC(=S)NC(=O)/C=C/c4ccco4)cc3n2)cc1	3.0%	-13.6%	-10.3%
O=C(O)CCC[C@H](O)\C=C/C=C/C=C/[C@H](O)C/C=C\CCCCCO	-10.8%	1.7%	nt
O=C(CSc1nc2c(c(C(F)(F)F)n1)CCc1ccccc1-2)NCc1ccccc1	1.1%	10µM*	?
CC(C)c1ccc(-c2c(C#N)c(N)nc(SCC(=O)N3CCCCC3)c2C#N)cc1	nt	?	10µM*
C/C(N)=C(/C#N)C(=O)CSc1nc2ccccc2c(=O)n1-c1ccc(C)cc1	1.4%	?	-18.9%
C[C@@H]1CC[C@H]2[C@H](C)[C@H]3CC[C@H]4C5[C@@H](O)CC6=CC(=O)CC[C@]6(C)[C@H]5C[C@H]4C3C(=O)N2C1 (stereo partly drawn)	-6.7%	16.7%	nt
CCc1nnc(NC(=O)CSc2nc(-c3ccccc3)nc3ccccc23)s1	1.4%	10µM*	-38.1%
SMILES	ERK EGF inh	IMPase Li inh	NPSR antagonist
O=C(Nc1ccc(F)cc1)c1ccc(COc2ccccc2)cc1	-0.9%	12.6µM*	-37.6%
CCCCC/C=C\C/C=C\C=C\[C@@H](O)C/C=C\CCCC(=O)O	-2.7%	-0.6%	nt
CC(=O)c1ccccc1OCC(O)CN1CCN(CCN2C(=O)c3cccc4cccc(c34)C2=O)CC1 (stereo not drawn)	25.1µM*	26.3%	-14.9%
CCc1nnc(N/N=C/c2ccc(N3CCC(C)CC3)c([N+](=O)[O-])c2)n1N	3.2%	0.1%	-4.3%
CCc1cc(C(C)=O)c(O)cc1OCCCCCC(C)(C)c1nn[nH]n1	-6.0%	4.5%	nt
Cc1cccc(Nc2nc(NCc3ccco3)c3ccccc3n2)c1	28.2µM*	13.9%	?
O=C(NC(Nc1nc2ccc([N+](=O)[O-])cc2s1)(C(F)(F)F)C(F)(F)F)c1cccnc1	10.2%	15.5%	-31.7%
NC(Cc1cc(I)c(Oc2cc(I)c(O)c(I)c2)c(I)c1)C(=O)O (stereo not drawn)	0.2%	6.6%	nt
Cc1ccc(C(=O)Nc2ccc(S(=O)(=O)N3CCOCC3)cc2)cc1	-1.9%	4.7%	5.5%
O=C(O)C1CC=CCC1C(=O)N1CCN(c2nc(-c3ccccc3)c3ccccc3n2)CC1 (stereo not drawn)	nt	14.8%[38.3 µM]	-8.7%[46.1 µM]
Cc1nn(CCc2nn[nH]n2)c2nc(-c3ccc(C4CCCCC4)cc3)cc(C(F)(F)F)c12	-2.5%	22.4%	12.6µM*
CC(Nc1oc(-c2ccccc2)nc1-c1cccc2ccccc12)c1ccccc1 (stereo not drawn)	-6.0%	0.6%	nt
Cc1ccc2nc(-c3cccnc3)cc(C(=O)N3CCN(c4ccc([N+](=O)[O-])cc4)CC3)c2c1	-1.2%	7.6%	5.01µM*
O=C1CCCCC2CCCCN12 (stereo not drawn)	nt	-4.6%	nt
CN1Cc2c(N)cccc2[C@H](c2ccccc2)C1	2.8%[25.7 µM]	-10.4%	nt
CC(=O)NCCNc1nc(-c2ccccc2Cl)nc2ccccc12	28.8%	14.8%	nt
